The results in this text go back to PubChem BioAssay (NCATS).

Several values for one entry are separate records, joined by “and”; a condition that tells them apart may be missing. Equal entries are not always repeated. Inconclusive results are not listed. Activity calls are given as the source filed them. The call rests on the fitted dose curve; in most records, active means well fitted inhibition curve with a large enough effect; inconclusive means small, poorly fitted or top-dose-only effect; inactive means flat fitted curve, though single readings scatter. Where a SMILES comes first, the peptide text is derived from it. Non-standard residues stand in square brackets, D forms with d. Residues, ends and D or L forms follow the SMILES beside them. Bridges are numbered along the chain shown (N, C = ends). [ ]: non-standard residue; d: D form. The star is where a group is joined. Dab(CH2SO3H) = N[C@@H](CCNCS(=O)(=O)O)C(=O)O; X3 = CC[C@@H](C)CCCCC(=O)*; Orn = NCCC[C@H](N)C(=O)O; Dab = NCC[C@H](N)C(=O)O
On the % scale 0 is the no-effect control and ±100 the full control effect; potency means the concentration at half of the fitted maximal effect.

Test system in one test: not listed separately
Nature of the test: Drug repurposing screens with cells derived from glioblastoma tumor samples (AID 1345199). Further: nearly all actives have a fitted effect of over 40% in size. Particulars: GBM patient neurospheres viability, ATP luminescence, 48 h; at 45.9 µM (top of the series); tumour line D. The method in brief: (§1)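 Primary testing used CD133+ neurospheres from four GBM patients, seven concentrations, 48 h exposure and ATP-based viability; confirmation added three slower-growing patient lines.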
As for `CC1(C)C(C=C(Cl)Cl)C1C(=O)OCc1cccc(Oc2ccccc2)c1` (configuration not stated), the activity, negative = cell killing was -15.5% (inactive).

`CC(=O)Oc1c(C)cc(OCC(O)CNC(C)C)c(C)c1C` (configuration not stated): the activity, negative = cell killing is 5.15% (inactive). Same read-out and setting: the value for `CCCCCCCC/C=C\CCCCCCCC(=O)O` was -14.1% (inactive); that for `COc1cc([C@@H]2c3cc4c(cc3[C@@H](O[C@@H]3O[C@@H]5CO[C@@H](C)O[C@H]5[C@H](O)[C@H]3O)[C@H]3COC(=O)[C@H]23)OCO4)cc(OC)c1O` was -20.4% (inactive); that for `CO/N=C(\C(=O)N[C@@H]1C(=O)N2C(C(=O)O)=C(CSc3cnns3)CS[C@H]12)c1csc(N)n1` was 11.9% (inactive). On to `CC[C@@H](C)CCCCC(=O)N[C@@H](CCNCS(=O)(=O)O)C(=O)N[C@H](C(=O)N[C@@H](CCNCS(=O)(=O)O)C(=O)N[C@H]1CCNC(=O)[C@H]([C@@H](C)O)NC(=O)[C@H](CCNCS(=O)(=O)O)NC(=O)[C@H](CCNCS(=O)(=O)O)NC(=O)[C@H](CC(C)C)NC(=O)[C@@H](CC(C)C)NC(=O)[C@H](CCNCS(=O)(=O)O)NC1=O)[C@@H](C)O` (X3-[Dab(CH2SO3H)]T[Dab(CH2SO3H)][Dab][Dab(CH2SO3H)][dL]L[Dab(CH2SO3H)][Dab(CH2SO3H)]T; lactam 4-C), for which the activity, negative = cell killing was 10.8% (inactive). `CO[C@H]1C=CO[C@@]2(C)Oc3c(C)c(O)c4c(O)c(c5c(nc6cc(C)ccn65)c4c3C2=O)NC(=O)/C(C)=C\C=C[C@H](C)[C@H](O)[C@@H](C)[C@@H](O)[C@@H](C)[C@H](OC(C)=O)[C@@H]1C`: the activity, negative = cell killing was -26.2% (inactive).

Take `COC(=O)C1=C(C#N)NC(C)=C(C(=O)OC(C)C)C1c1cccc([N+](=O)[O-])c1` (configuration not stated): the activity, negative = cell killing is -25.1% (inactive).

The test is the same for the next values; noted with them: GBM patient neurospheres viability, ATP luminescence, 48 h; at 46.1 µM (top of the series); tumour line C.
Take `CC1(C)C(C=C(Cl)Cl)C1C(=O)OCc1cccc(Oc2ccccc2)c1` (configuration not stated): the activity, negative = cell killing is 6.86% (inactive). In the case of `CO[C@H]1C=CO[C@@]2(C)Oc3c(C)c(O)c4c(O)c(c5c(c4c3C2=O)=NC2(CCN(CC(C)C)CC2)N=5)NC(=O)/C(C)=C\C=C/[C@H](C)[C@H](O)[C@@H](C)[C@@H](O)[C@@H](C)[C@H](OC(C)=O)[C@@H]1C`, the activity, negative = cell killing was 33.4% (inactive). On the same count and under the same terms, for `CC(=O)Oc1c(C)cc(OCC(O)CNC(C)C)c(C)c1C` (configuration not stated) the value was 13.3% (inactive).

In the case of `CCOc1ccc2c(c1)C(C)=CC(C)(C)N2`, the activity, negative = cell killing is -10% (inactive).

On to `CCCCCCCC/C=C\CCCCCCCC(=O)O`, for which the activity, negative = cell killing was 14.2% (inactive). In the case of `COc1cc([C@@H]2c3cc4c(cc3[C@@H](O[C@@H]3O[C@@H]5CO[C@@H](C)O[C@H]5[C@H](O)[C@H]3O)[C@H]3COC(=O)[C@H]23)OCO4)cc(OC)c1O`, the activity, negative = cell killing was -16.4% (inactive). Take `CC(C)(C)NC(=O)[C@@H]1C[C@@H]2CCCC[C@@H]2CN1C[C@@H](O)[C@H](Cc1ccccc1)NC(=O)[C@H](CC(N)=O)NC(=O)c1ccc2ccccc2n1`: the activity, negative = cell killing was 7.54% (inactive). As to `CO[C@H]1C=CO[C@@]2(C)Oc3c(C)c(O)c4c(O)c(c5c(nc6cc(C)ccn65)c4c3C2=O)NC(=O)/C(C)=C\C=C[C@H](C)[C@H](O)[C@@H](C)[C@@H](O)[C@@H](C)[C@H](OC(C)=O)[C@@H]1C`, the activity, negative = cell killing was -2.47% (inactive).

The same test, now with this note: GBM patient neurospheres viability, ATP luminescence, 48 h; tumour line A.
Take `CO[C@H]1C=CO[C@@]2(C)Oc3c(C)c(O)c4c(O)c(c5c(c4c3C2=O)=NC2(CCN(CC(C)C)CC2)N=5)NC(=O)/C(C)=C\C=C/[C@H](C)[C@H](O)[C@@H](C)[C@@H](O)[C@@H](C)[C@H](OC(C)=O)[C@@H]1C`: the Potency was 10 µM (active).

As to `CCOc1ccc2c(c1)C(C)=CC(C)(C)N2`, the Potency is 39.8 µM (active). Consider `CC(C)(C)NC(=O)[C@@H]1C[C@@H]2CCCC[C@@H]2CN1C[C@@H](O)[C@H](Cc1ccccc1)NC(=O)[C@H](CC(N)=O)NC(=O)c1ccc2ccccc2n1`, for which the Potency is 4.47 µM (active).

As to `COC(=O)C1=C(C#N)NC(C)=C(C(=O)OC(C)C)C1c1cccc([N+](=O)[O-])c1` (configuration not stated), the Potency is 14.1 µM (active).

In another test the test system is astro (control astrocytes). The test is described as above. Particulars: viability, ATP luminescence, 48 h; series mostly up to 45.9 µM. The essentials: as §1
Turning to `C=C[C@]1(C)C[C@@H](OC(=O)CSC(C)(C)CNC(=O)[C@H](N)C(C)C)[C@]2(C)[C@H](C)CC[C@]3(CCC(=O)[C@H]32)[C@@H](C)[C@@H]1O`, the Potency result is “inactive”. For `CCN(CC)CCOc1ccc(-c2nc3cc(Cl)ccc3s2)cc1`, the Potency is 20 µM (active). Take `COC(C(=O)C(O)C(C)O)C1Cc2cc3cc(OC4CC(OC5CC(O)C(O)C(C)O5)C(O)C(C)O4)c(C)c(O)c3c(O)c2C(=O)C1OC1CC(OC2CC(OC3CC(C)(O)C(O)C(C)O3)C(O)C(C)O2)C(O)C(C)O1` (configuration not stated): the Potency was 0.355 µM (active). With `Cc1cc(/C=C/c2ccc3cc(N(C)C)ccc3[n+]2C)c(C)n1-c1ccccc1`, the Potency is 11.2 µM (active).

With `COc1cc2c(cc1O)CCN[C@]21CS[C@@H]2c3c(OC(C)=O)c(C)c4c(c3[C@H](COC1=O)N1[C@@H]2[C@H]2c3c(cc(C)c(OC)c3O)C[C@@H]([C@@H]1O)N2C)OCO4`, the Potency is 8.91 µM (active) and 14.1 µM (active). With `CC1(C)C(C=C(Cl)Cl)C1C(=O)OCc1cccc(Oc2ccccc2)c1` (configuration not stated), the Potency entry was “inactive”. In the case of `CO[C@H]1C=CO[C@@]2(C)Oc3c(C)c(O)c4c(O)c(c5c(c4c3C2=O)=NC2(CCN(CC(C)C)CC2)N=5)NC(=O)/C(C)=C\C=C/[C@H](C)[C@H](O)[C@@H](C)[C@@H](O)[C@@H](C)[C@H](OC(C)=O)[C@@H]1C`, the Potency result was “inactive”. For `O=S(=O)(O)c1cc(O)c2c(N=Nc3ccc(Nc4ccccc4)c4c(S(=O)(=O)O)cccc34)cc(S(=O)(=O)O)cc2c1`, the Potency is 14.1 µM (active).

`CCNC(=O)[C@@H]1CCCN1C(=O)[C@H](CCCN=C(N)N)NC(=O)[C@H](CC(C)C)NC(=O)[C@@H](Cc1c[nH]c2ccccc12)NC(=O)[C@H](Cc1ccc(O)cc1)NC(=O)[C@H](CO)NC(=O)[C@H](Cc1c[nH]c2ccccc12)NC(=O)[C@H](Cc1cnc[nH]1)NC(=O)[C@@H]1CCC(=O)N1`: the Potency was 8.91 µM (active).

Turning to `O=C(Nc1ccc(Br)cc1)c1cc(Br)c(Br)s1`, the Potency was 11.2 µM (active). `CC[C@@H](C(=O)O)[C@@H]1O[C@@H]([C@@H](C)[C@H](O)[C@H](C)C(=O)[C@H](CC)[C@H]2O[C@]3(C=C[C@@H](O)[C@]4(CC[C@@](C)([C@H]5CC[C@](O)(CC)[C@H](C)O5)O4)O3)[C@H](C)C[C@@H]2C)[C@@H](C)C[C@@H]1C`: the Potency is 0.794 µM (active). On to `CC(=O)Oc1c(C)cc(OCC(O)CNC(C)C)c(C)c1C` (configuration not stated), for which the Potency entry is “inactive”. The same measure, in the same setting: the value for `O=C(Nc1cccc(C(F)(F)F)c1)c1cc(Br)cc(Br)c1O` was 2.51 µM (active); that for `Clc1cc(Cl)c(OCC#CI)cc1Cl` was “inactive”; that for `CCCCCCCCCCCC[n+]1ccc2ccccc2c1` was 5.01 µM (active). As to `CCCCCCOc1ccc(C(=N)N(CCCC)CCCC)c2ccccc12`, the Potency was 17.8 µM (active). Take `CC(C(=O)O)c1ccc(N2Cc3ccccc3C2=O)cc1` (configuration not stated): the Potency was 10 µM (active). On to `CCOc1ccc2c(c1)C(C)=CC(C)(C)N2`, for which the Potency entry was “inactive”. As to `C=C1CC[C@@H]2[C@](C)(CO)[C@H](O)CC[C@@]2(C)[C@@H]1C/C=C1/C(=O)OC[C@H]1O`, the Potency is 25.1 µM (active). Take `CCOc1ccc(N=Nc2ccc(N)cc2N)cc1`: the Potency is 2.51 µM (active). In the case of `CCCCCCCC/C=C\CCCCCCCC(=O)O`, the Potency result is “inactive”. Consider `CCC(=O)OCC(=O)[C@@]1(OC(=O)CC)[C@H](C)C[C@H]2[C@H]3[C@H]([C@@H](O)C[C@@]21C)[C@@]1(C)C=CC(=O)C=C1C[C@H]3Cl`, for which the Potency result is “inactive”. The same measure, in the same setting: the value for `COc1cc([C@@H]2c3cc4c(cc3[C@@H](O[C@@H]3O[C@@H]5CO[C@@H](C)O[C@H]5[C@H](O)[C@H]3O)[C@H]3COC(=O)[C@H]23)OCO4)cc(OC)c1O` was “inactive”. As for `CO/N=C(\C(=O)N[C@@H]1C(=O)N2C(C(=O)O)=C(CSc3cnns3)CS[C@H]12)c1csc(N)n1`, the Potency entry is “inactive”.

For the molecule `Cc1cc(CC(C)CC(C)(C)C)n(O)c(=O)c1` (configuration not stated) (tested in a mixture with another compound), the Potency was 20 µM (active). Same read-out and setting: the value for `O=C1C(=O)c2ncccc2-c2cccnc21` was 0.562 µM (active). The same measure, in the same setting: for `COc1cc(-c2ccc(-[n+]3nc(-c4ccccc4)nn3-c3ccc([N+](=O)[O-])cc3)c(OC)c2)ccc1-[n+]1nc(-c2ccccc2)nn1-c1ccc([N+](=O)[O-])cc1` the value was 3.55 µM (active). Take `CC(C)(C)NC(=O)[C@@H]1C[C@@H]2CCCC[C@@H]2CN1C[C@@H](O)[C@H](Cc1ccccc1)NC(=O)[C@H](CC(N)=O)NC(=O)c1ccc2ccccc2n1`: the Potency result was “inactive”. Regarding `CC[C@@H](C(=O)[C@@H](C)[C@@H](O)[C@H](C)CCc1ccc(C)c(O)c1C(=O)O)[C@H]1O[C@](CC)([C@H]2CC[C@](O)(CC)[C@H](C)O2)C[C@@H]1C`, the Potency was 7.08 µM (active).

As to `CC[C@@H](C)CCCCC(=O)N[C@@H](CCNCS(=O)(=O)O)C(=O)N[C@H](C(=O)N[C@@H](CCNCS(=O)(=O)O)C(=O)N[C@H]1CCNC(=O)[C@H]([C@@H](C)O)NC(=O)[C@H](CCNCS(=O)(=O)O)NC(=O)[C@H](CCNCS(=O)(=O)O)NC(=O)[C@H](CC(C)C)NC(=O)[C@@H](CC(C)C)NC(=O)[C@H](CCNCS(=O)(=O)O)NC1=O)[C@@H](C)O` (X3-[Dab(CH2SO3H)]T[Dab(CH2SO3H)][Dab][Dab(CH2SO3H)][dL]L[Dab(CH2SO3H)][Dab(CH2SO3H)]T; lactam 4-C), the Potency result was “inactive”. As for `CO[C@H]1C=CO[C@@]2(C)Oc3c(C)c(O)c4c(O)c(c5c(nc6cc(C)ccn65)c4c3C2=O)NC(=O)/C(C)=C\C=C[C@H](C)[C@H](O)[C@@H](C)[C@@H](O)[C@@H](C)[C@H](OC(C)=O)[C@@H]1C`, the Potency result was “inactive”. Regarding `CC(C)C[C@@H]1NC(=O)[C@H](CCCN)NC(=O)[C@H](C(C)C)NC(=O)[C@@H]2CCCN2C(=O)[C@@H](Cc2ccccc2)NC(=O)[C@H](CC(C)C)NC(=O)[C@H](CCCN)NC(=O)[C@H](C(C)C)NC(=O)[C@@H]2CCCN2C(=O)[C@@H](Cc2ccccc2)NC1=O` (cyclo(V[Orn]L[dF]PV[Orn]L[dF]P)), the Potency was 3.98 µM (active).
